This is part of a sample that, as a whole, favours compounds with a hit. Of some 79,000 tested, about 15% had one in any assay. The source made the active and inactive calls. Cut-off read from the data, not from the text of the source: active = growth inhibition above about 70%; inactive = the rest.
Test: NCI Yeast Anticancer Drug Screen. Data for the rad50 strain (AID 155);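 note: 0% = growth of vehicle-only cultures of the same strain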
Details: S. cerevisiae rad50 strain growth inhibition; at 50.0 µM; active compounds read high
Method in brief: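 Cells are treated with compound, grown, and their growth is then scored against vehicle-only cultures of the same repair-deficient yeast strain.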

Structure (SMILES) | growth inhibition
CC(=O)[O][Ga]([Br])[O]C(C)=O | 6.3% (inactive)
CCOC(=O)C(NC(=O)c1ccccc1)(N1CCN(c2cc3c(cc2F)c(=O)c(C(=O)O)cn3CC)CC1)C(F)(F)F (stereo not given) | -29.4% (inactive)
O=c1cc[nH]c2ccc(Cl)cc12 | -10.2% (inactive)
CN(C)C(=S)OCC(C)(C)C | -1.45% (inactive)
CC(=O)NC(Cc1ccccc1)C(=O)Nc1ccccc1C (stereo not given) | 9.1% (inactive)
CCCCCn1[nH]nc(C(=O)OC)c1=O (tested in a mixture with another compound) | 18.8% (inactive)
O=c1ccc(=O)c2c(=O)c3cc4[nH]c5ccccc5[nH]c4cc3c(=O)c12 | 2.25% (inactive)
CCOC(=O)CSc1nc(-c2ccc(Cl)cc2)c(C#N)c(=O)[nH]1 | 5.9% (inactive)
COc1cc2c(cc1OC)C1CCc3ccccc3CN1CC2 (stereo not given) | 0.7% (inactive)
CC(=O)Nc1ccc(C(=O)N2N=C(C)/C(=C/c3cccc([N+](=O)[O-])c3)C2=O)cc1 | -9.8% (inactive)
COc1cccc(NC(=O)CC(=O)Nc2cccc(OC)c2)c1 | -5.05% (inactive)
O=C(O)C1C2CCC3C(C(=O)O)C3C21 (stereo not given) | -2.7% (inactive)
C=C1CCN(c2ccc([N+](=O)[O-])cc2)C1=O | 0% (inactive)
CCOC(=O)C(=O)C(=O)NN(C)C1=NCCN1 | -11.4% (inactive)
Cc1cc(CC#N)c(CC#N)cc1C | 4.05% (inactive)
S=c1sc2cscc2s1 | -6.7% (inactive)
Nc1cc(F)ccc1CC(=O)O | 11.4% (inactive)
COc1cc2c(oc(=O)c3c4occc4cc(OC)c23)c2cccc(OCc3ccccc3)c12 | 2% (inactive)
Cc1csc2nc(-c3ccccc3)[nH]c(=S)c12 | 5.5% (inactive)
O=C(OCCSC(=S)N1CCCCC1)c1ccccc1 | -13.5% (inactive)

Structure (SMILES) | growth inhibition
CCOC(=O)c1cnc2ccccc2c1OCC | -5.45% (inactive)
Brc1cc2c(cc1C1SCCS1)OCO2 | 49.5% (inactive)
CCCCCCCCCCCCCOCC(=O)OC | -0.75% (inactive)
Cc1ccc(S(=O)(=O)NNC(=O)c2cccnc2)cc1 | -11.4% (inactive)
Nc1ccc(C(=O)Nc2ccc(C(=O)Nc3ccc4c(O)cc(S(=O)(=O)O)cc4c3)cc2)cc1 | -6.3% (inactive)
O=C(O)CCC1CCCO1 (stereo not given) | -5.4% (inactive)
CCCC=Nc1ccccc1 | 8.3% (inactive)
COc1ccc([N+](=O)[O-])c2ncncc12 | -14.4% (inactive)
CC(C)(C)OC(=O)C(C1NC2C(=O)OCC2(CO)S1)N1C(=O)c2ccccc2C1=O (stereo not given) | 38.6% (inactive)
CN(C)c1nc(N)nc(CS)n1 | 10.8% (inactive)
CN(CC1NCCCC1O)C12CC3CC(CC(C3)C1)C2 (stereo not given) | 0.5% (inactive)
O=[N+]([O-])c1ccc2[nH]ncc2c1 | 19.2% (inactive)
Clc1ccc(-c2nnc(-c3ccccc3)o2)cc1Cl | -8.4% (inactive)
O=C(NNC(=S)Nc1ccc(S(=O)(=O)N2CCCCC2)cc1)c1ccncc1 | 5.25% (inactive)
CC(C)C(O)(C(=O)O)C(C)C | 11.1% (inactive)
CC1(C)/C(=C/N=O)N(O)C(C)(C)N1O | -26.9% (inactive)
COc1ccc(N=Cc2ccc(C=Nc3ccc(OC)cc3)cc2)cc1 | 23.2% (inactive)
CC(=O)Nc1ccc2c(c1)Cc1cc(Cl)c(Cl)cc1-2 | 57.5% (inactive)
CCOC(=O)C(NC(=S)Cc1ccccc1)C(=O)OCC | 10.1% (inactive)
CC1C(=O)CCC2CCCCC21 (stereo not given) | 18.1% (inactive)

Test: NCI Yeast Anticancer Drug Screen. Data for the mec2-1 strain (AID 157)
Details: S. cerevisiae mec2-1 strain, at 50.0 µM, active compounds read high
Method in brief: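 Yeast mec2-1 mutant treated with compound. Readout: growth inhibition vs vehicle controls.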

Structure (SMILES) | growth inhibition
CC(=O)[O][Ga]([Br])[O]C(C)=O | 11.8% (inactive)
CCOC(=O)C(NC(=O)c1ccccc1)(N1CCN(c2cc3c(cc2F)c(=O)c(C(=O)O)cn3CC)CC1)C(F)(F)F (stereo not given) | -34.4% (inactive)
O=c1cc[nH]c2ccc(Cl)cc12 | 5.3% (inactive)
CN(C)C(=S)OCC(C)(C)C | -14.8% (inactive)
CC(=O)NC(Cc1ccccc1)C(=O)Nc1ccccc1C (stereo not given) | -18.3% (inactive)
CCCCCn1[nH]nc(C(=O)OC)c1=O (tested in a mixture with another compound) | 17.1% (inactive)
O=c1ccc(=O)c2c(=O)c3cc4[nH]c5ccccc5[nH]c4cc3c(=O)c12 | -7.05% (inactive)
CCOC(=O)CSc1nc(-c2ccc(Cl)cc2)c(C#N)c(=O)[nH]1 | -0.45% (inactive)
COc1cc2c(cc1OC)C1CCc3ccccc3CN1CC2 (stereo not given) | -25.5% (inactive)
CC(=O)Nc1ccc(C(=O)N2N=C(C)/C(=C/c3cccc([N+](=O)[O-])c3)C2=O)cc1 | -17.6% (inactive)
COc1cccc(NC(=O)CC(=O)Nc2cccc(OC)c2)c1 | 3.6% (inactive)
O=C(O)C1C2CCC3C(C(=O)O)C3C21 (stereo not given) | 18.6% (inactive)
C=C1CCN(c2ccc([N+](=O)[O-])cc2)C1=O | -11.2% (inactive)
CCOC(=O)C(=O)C(=O)NN(C)C1=NCCN1 | -2.05% (inactive)
Cc1cc(CC#N)c(CC#N)cc1C | -10.1% (inactive)
S=c1sc2cscc2s1 | 18.6% (inactive)
Nc1cc(F)ccc1CC(=O)O | 23.1% (inactive)
COc1cc2c(oc(=O)c3c4occc4cc(OC)c23)c2cccc(OCc3ccccc3)c12 | 14.9% (inactive)
Cc1csc2nc(-c3ccccc3)[nH]c(=S)c12 | 6.4% (inactive)
O=C(OCCSC(=S)N1CCCCC1)c1ccccc1 | -8.6% (inactive)

Structure (SMILES) | growth inhibition
CCOC(=O)c1cnc2ccccc2c1OCC | -12.2% (inactive)
Brc1cc2c(cc1C1SCCS1)OCO2 | 20.4% (inactive)
CCCCCCCCCCCCCOCC(=O)OC | 20.8% (inactive)
Cc1ccc(S(=O)(=O)NNC(=O)c2cccnc2)cc1 | 18.7% (inactive)
Nc1ccc(C(=O)Nc2ccc(C(=O)Nc3ccc4c(O)cc(S(=O)(=O)O)cc4c3)cc2)cc1 | -6.65% (inactive)
O=C(O)CCC1CCCO1 (stereo not given) | -9.35% (inactive)
CCCC=Nc1ccccc1 | 3.65% (inactive)
COc1ccc([N+](=O)[O-])c2ncncc12 | -12% (inactive)
CC(C)(C)OC(=O)C(C1NC2C(=O)OCC2(CO)S1)N1C(=O)c2ccccc2C1=O (stereo not given) | -1.65% (inactive)
CN(C)c1nc(N)nc(CS)n1 | 10.4% (inactive)
CN(CC1NCCCC1O)C12CC3CC(CC(C3)C1)C2 (stereo not given) | -6.65% (inactive)
O=[N+]([O-])c1ccc2[nH]ncc2c1 | -8.05% (inactive)
Clc1ccc(-c2nnc(-c3ccccc3)o2)cc1Cl | -24.8% (inactive)
O=C(NNC(=S)Nc1ccc(S(=O)(=O)N2CCCCC2)cc1)c1ccncc1 | 11.1% (inactive)
CC(C)C(O)(C(=O)O)C(C)C | -11% (inactive)
CC1(C)/C(=C/N=O)N(O)C(C)(C)N1O | -34.6% (inactive)
COc1ccc(N=Cc2ccc(C=Nc3ccc(OC)cc3)cc2)cc1 | 2.25% (inactive)
CC(=O)Nc1ccc2c(c1)Cc1cc(Cl)c(Cl)cc1-2 | -4.05% (inactive)
CCOC(=O)C(NC(=S)Cc1ccccc1)C(=O)OCC | -2.85% (inactive)
CC1C(=O)CCC2CCCCC21 (stereo not given) | -17.4% (inactive)
